Assay outcomes from PubChem BioAssay.
Shown are actives, neighbours in structure and some others; about 18% of the full set was active somewhere.
DT40 TDP1 no CPT: qHTS for Inhibitors of human tyrosyl-DNA phosphodiesterase 1 (TDP1): qHTS in cells in absence of CPT; DT40 Tdp1-/- hTDP1 cells, no CPT, ATP luminescence, 48 h; Potency, µM (series often up to 46.2 µM), most hits filed as inhibitors; 420,000 compounds, 15% hits; AID 686978, 2013; also: nearly all actives have a fitted effect of over 55% in size
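Readout: luminescence from CellTiter-Glo after 30 min in the dark at RT. Cells: DT40 Tdp1-/- with stable hTDP1, 400/well. Exposure: compounds alone, ≥48 hr, 37 °C.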
LDHA inh: blocks human lactate dehydrogenase A; P00338; purified LDHA, NADH/diaphorase-resazurin fluorescence; stronger effect = lower value; activity change, % (values are at about 110 or 230 µM); 480,000 compounds, 0.15% hits; in the data active = activity change below about -30%; inconclusive = mostly about -25% to -30%
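Enzyme activity of human lactate dehydrogenase 5 (2 nM; 0.06 mM NADH, 0.2 mM pyruvate, 5 min, RT) is measured via a resazurin/diaphorase fluorescence readout of residual NADH.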
DT40 TDP1 CPT: DT40-hTDP1 cell growth loss with CPT. chicken DT40 Tdp1-/-;hTDP1 cells + 20 nM CPT, ATP luminescence, 48 h. AID 686979. 420,000 compounds, 12% hits. Potency, µM (doses to about 46.2 µM), hits mostly inhibitors; also: nearly all actives have a fitted effect of over 55% in size
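Chicken DT40 Tdp1-/- cells complemented with human TDP1, 400 cells/well, exposed to compounds plus 20 nM camptothecin for at least 48 h at 37 C; viability read as ATP content by CellTiter-Glo luminescence.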
RORg inh: inhibitors of mouse ROR gamma transcriptional activity | Drosophila S2 Gal4-RORgamma UAS-luciferase reporter, 20 h | Potency, µM (doses to about 53.6 µM), hits mostly inhibitors | 310,000 compounds, 5.4% hits; also: nearly all actives have a fitted effect of over 60% in size
Target sequence (P51450 whole entry, looked up, the tested form may be a part): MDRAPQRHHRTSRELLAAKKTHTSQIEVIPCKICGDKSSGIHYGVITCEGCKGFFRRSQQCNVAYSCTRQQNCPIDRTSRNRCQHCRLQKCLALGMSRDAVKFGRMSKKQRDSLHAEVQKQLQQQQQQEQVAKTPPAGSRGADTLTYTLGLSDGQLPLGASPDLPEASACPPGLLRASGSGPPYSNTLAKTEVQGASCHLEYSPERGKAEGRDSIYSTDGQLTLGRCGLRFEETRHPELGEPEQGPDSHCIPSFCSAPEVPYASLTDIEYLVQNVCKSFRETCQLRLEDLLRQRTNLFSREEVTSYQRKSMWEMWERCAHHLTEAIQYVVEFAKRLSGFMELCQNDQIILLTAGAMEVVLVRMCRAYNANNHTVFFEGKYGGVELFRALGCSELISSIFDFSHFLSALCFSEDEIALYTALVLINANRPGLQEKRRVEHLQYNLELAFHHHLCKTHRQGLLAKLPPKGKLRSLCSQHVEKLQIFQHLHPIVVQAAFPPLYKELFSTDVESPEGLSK
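Luciferase reporter read in Schneider cells carrying Gal4-RORγ (mouse) and UAS-Photinus luciferase; cells given compound 1 h before 700 uM copper sulfate induction, then incubated 20 h at ambient temperature.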
IL-1B inflam inh: inflammasome signaling inhibition, IL-1 beta readout. THP-1 LPS/ATP IL-1B secretion, AlphaLISA, 16 h; stronger effect = lower value. activity change, % at 57.5 µM. 360,000 compounds, 4.7% hits. AID 743279; in the data active = activity change below about -50%; inconclusive = mostly about -30% to -49%
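Secreted IL-1B measured by AlphaLISA bead assay after 16 h compound exposure of THP-1 cells; compounds (final up to 57.5 uM) added 1 h before LPS (250 ng/mL) and ATP (1.25 mM) stimulation; lower signal means less secretion.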
VP16 counter: Gal4-VP16 reporter inhibition counter-screen. Drosophila S2 Gal4-VP16 UAS-luciferase, luminescence, 20 h. Potency, µM (series often up to 53.6 µM), most hits filed as inhibitors. 310,000 compounds, 3.5% hits. AID 2546;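 also: Gal4-VP16 expression switched on by copper sulfate through the metallothionein promoter; nearly all actives have a fitted effect of over 50% in size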
A number is an active result; - = inactive; ? = inconclusive; . = no result shown; [ ] = remark or other dose. Unless noted, calls follow the shape of the dose curve; as a rule, active = well fitted curve in the direction sought with a large enough effect; inconclusive = small, poorly fitted or top-dose-only effect, or another doubt; inactive = no such curve, though single readings can be large; an effect the other way counts as inactive or inconclusive.

SMILES	DT40 TDP1 no CPT	LDHA inh	DT40 TDP1 CPT	RORg inh	IL-1B inflam inh	VP16 counter
O=C(CCCCC(=O)OC1CCCCC1)OC1CCCCC1	-	-	?	.	-	.
CCCCCC1CCC(c2ccc(C#Cc3ccc(OC(F)F)cc3)cc2)CC1 (stereo unspecified)	.	-	.	.	.	.
COc1cccc(C(=O)Nc2cc(-c3cn4cccnc4n3)ccc2C)c1OC	16µM	-	?	.	.	.
O=C(O)Cn1cc(C(C(=O)O)N2CCN(c3ccccc3)CC2)c2ccc(F)cc21 (stereo unspecified)	.	-	.	.	.	.
Cc1nc2nc(N)nn2c(C)c1CC(=O)NC(C)C1CC1 (stereo unspecified)	.	-	.	.	.	.
CCNC(=O)COc1ccc(NC(=O)c2nn(CC)c(=O)c3ccccc23)cc1	.	-	.	.	.	.
O=C(O)CCNS(=O)(=O)c1ccc(Cl)cc1	.	-	.	.	.	.
C=C(C)Cn1c(N2CCOCC2)nc2c1c(=O)n(C)c(=O)n2C	.	-	.	.	.	.
CC(C)c1ccc(-c2nnn(C(C)C(=O)Nc3cccc(C#N)c3)n2)cc1 (stereo unspecified)	.	-	.	.	.	.
CCOC(=O)c1c(NC(C)=O)sc2c1CCC(C=NCCCN(CC)CC)=C2Sc1ccccc1	13µM	-	14.6µM	.	-96.6	.
Cc1ccc(NC(=S)NC(=O)c2sc3ccccc3c2Cl)c(C(=O)O)c1	.	.	.	7.08µM	.	?
COCCn1c(-c2ccc(OC(F)(F)C(F)C(F)(F)F)cc2)nc2c1c(=O)[nH]c(=O)n2CC(C)C (stereo unspecified)	?	-	21µM	-	-	-
O=C(Nc1ccccc1)c1cc(C2CCCCN2C(=O)OCc2ccccc2)on1 (stereo unspecified)	-	-	-	.	-	.
COc1cccc(-n2c(-c3ccc(C)cc3)cc3c2CC(C)(C)CC3=O)c1	?	-	?	.	.	.
COc1ccc(-c2c3c(cc4ncn(Cc5ccccc5)c24)COC3=O)cc1	23µM	-	?	.	-	.
CC(=O)c1c(O)c2ccccc2n(C)c1=O	-	-	-	-	-	-
COC(=O)c1ccc(NC(=O)NCc2cccn2Cc2ccc(F)cc2)cc1	.	-	.	.	.	.
COc1ccc(C(CCNCc2ccc(N(C)C)cc2)c2ccccc2OC)cc1 (stereo unspecified)	15µM	-	18µM	-	-101	-
Cc1ccc(-c2c[n+](CC(=O)Nc3nc(-c4ccccc4)cs3)c3n2CCC3)cc1	18µM	-	15µM	-	-	-
Cc1ccc(CN=c2c([N+](=O)[O-])nn(-c3ccc(Cl)cc3)n2O)cc1	?	-	?	-	-	-
CN1c2ccccc2C(O)=C(C(=S)Nc2ccc(Cl)cc2)S1(=O)=O	20.6µM	-	16.4µM	?	-	?
CCN1CCN(C(=O)C(C)Sc2cc(C)c3cccc(C)c3n2)CC1 (stereo unspecified)	.	-	.	.	.	.
COc1ccc(C(=O)NC(=S)Nc2cccc(Cl)c2N2CCOCC2)cc1[N+](=O)[O-]	?	-	?	1.78µM	-	5.01µM
OCCNCc1cc(Br)ccc1OCc1ccccc1	16µM	-	23µM	-	-58	-
CCOc1ccc(NC(=O)CCSc2nc3c(c(CC)c2C#N)C(=O)CC(C)(C)C3)cc1	21µM	-	?	-	-	-
SMILES	DT40 TDP1 no CPT	LDHA inh	DT40 TDP1 CPT	RORg inh	IL-1B inflam inh	VP16 counter
Cc1ccc2nc(-c3ccc(NC(=O)C(C)Sc4nncs4)cc3)sc2c1 (stereo unspecified)	9.2µM	-	?	.	-	.
CCCNC(=O)NC(=O)CN(CC(C)C)C1CC1	.	-	.	.	.	.
CN(C)/C=C/C(=O)c1ccc(Br)s1	-	-	-	-	-	-
COc1ccccc1N1CCN(C(=S)Nc2ccccc2)CC1	?	-	?	?	-	?
CC(C)C[C@@H](C(=O)NC1CCN(Cc2ccccc2)CC1)N1Cc2ccccc2C1=O	.	-	.	.	.	.
O=C(Nc1cccc(Cl)c1)c1ccc2nc(Cc3ccccc3)oc2c1	21µM	-	21µM	.	.	.
Cc1ccc(/C=C/C(=O)NC(=S)N2CCN(C)CC2)cc1	-	-	-	14µM	-	13µM
CN(Cc1ccc(Cl)cc1Cl)C(=O)CCN=C1NS(=O)(=O)c2ccccc21	.	-	.	.	.	.
CCCc1c(C(=O)N/N=C(\C)c2ccc3c(c2)OCO3)nnn1-c1nonc1N	-	-	-	.	-	.
CCCCN(C(=O)Cn1nnc2ccccc21)C(C(=O)NCCOC)c1ccc(OC)cc1 (stereo unspecified)	-	-	-	-	-	-
Cc1ccc2nc(-c3ccc(NC(=O)CN4C(=O)c5ccccc5C4=O)cc3)sc2c1	?	-	?	?	-	?
CCCCCCCOc1ccc(COC(=O)c2ccco2)cc1	.	-	.	.	.	.
CCOc1cc(S(=O)(=O)n2c(C)nc3ccccc32)ccc1F	?	-	?	-	-	-
Cc1ccc2c(c1)C1(CC(=O)Nc3c1cnn3-c1ccc(C(F)(F)F)cc1)C(=O)N2 (stereo unspecified)	.	-	.	.	.	.
O=C(/C=C/c1ccc(F)cc1)c1ccc(N2CCOCC2)cc1	?	-	21µM	-	-59	-
CCOC(=O)c1[nH]c(C)c(C(=O)Nc2ccc(C)cc2C)c1C	1.3µM	-	2.3µM	?	-	-
CCc1ccc(OCC(O)Cn2c(=O)c3ccccc3n3nc(C)cc23)cc1 (stereo unspecified)	.	-	.	.	.	.
Cc1cccn2c(=O)c3cc(C(=O)NCc4ccccc4)c(=N)n(CCOCCO)c3nc12	26µM	-	12µM	.	.	.
CCCn1c(N)c(-c2csc(NC)n2)c(=O)n(C)c1=O	.	-	.	.	.	.
COc1ccc(Cl)cc1NC(=O)C/C(C)=N/NC(=O)COc1ccc(C)cc1	-	-	-	11.2µM	-	-
Cn1cc([N+](=O)[O-])c(C(=O)Nc2ccc(Br)cn2)n1	-	-	-	-	-87	-
NS(=O)(=O)c1ccc(N=Nc2cc3ccccc3c(C(=O)O)c2O)cc1	1.12µM	-	0.398µM	.	.	.
COCCCNC(=S)Nc1ccccc1C	-	-	-	?	-	-
O=C(Nc1nc2ccccc2[nH]1)C1CC1	?	-	?	?	-	?
Clc1ccc2nc(N3CCNCC3)nc(-c3ccccc3)c2c1	9.2µM	-	18µM	?	-95	?
SMILES	DT40 TDP1 no CPT	LDHA inh	DT40 TDP1 CPT	RORg inh	IL-1B inflam inh	VP16 counter
O=C(c1ccccc1)[C@@H]1[C@@H]2C(=O)N(c3ccc(F)cc3)C(=O)[C@@H]2C2CCCN21 (stereo partly specified)	?	-	?	?	-59	?
O=C(Nc1ccn(Cc2ccc(F)cc2Cl)n1)c1nc2ncccn2n1	.	-	.	.	.	.
CN1CCN(CCc2nc3cc(NC(=O)COc4ccc(Cl)cc4)ccc3n2C)CC1	?	-	?	-	-	-
O=C(Nc1ccccc1F)Nc1ccccc1SCc1cc(=O)n2ccccc2n1	.	-	.	.	.	.
Cc1ccc(NC(=O)c2cc3c(=O)n(Cc4ccco4)ccc3nc2C)cc1C	?	-	26µM	.	.	.
CCC/C=C(\CCC)C(NC(=O)c1ccc(C(=O)OC)cc1)c1ccc(C(=O)OC)cc1 (stereo unspecified)	7.3µM	-	9.2µM	-	-	-
